# About 83,000 compounds went through this panel and 20% of them were active in at least one assay; those are over-represented in the sample as a whole.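 Percent growth is the endpoint: 0 to 100 indicates growth inhibition (40 means 60% inhibition), 0 means no net growth, and negative values indicate cell death.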 Unmarked numbers belong to inactive results. Activity calls are given as the source filed them. Rule for the calls: active = growth percent below 10; inactive = the rest.
# Assays:
# Test in all cases: NCI-60 one-dose screen, 48 h (100 = growth as untreated, 0 = no growth, -100 = all killed)
# Details in all cases: 10 µM unless noted
# [1] = system: T-47D breast
# [2] = system: BT-549 breast
# [3] = system: MDA-MB-435 melanoma
# [4] = system: SW-620 colon
# [5] = system: MCF7 breast
# [6] = system: HCT-116 colon
# [7] = system: HCC-2998 colon
# [8] = system: KM12 colon
Compound,growth [1],growth [2],growth [3],growth [4],growth [5],growth [6],growth [7],growth [8]
O=C(CSc1nnc(-c2ccc(Cl)cc2)n1-c1ccccc1)Nc1cccc(F)c1,3.95% (active),50.4%,49.6%,30.9%,39%,-13.8% (active),59.7%,53.3%
COc1ccc(NC(=O)CCCCCCNC(=O)C(O)(O)C(F)(F)F)cc1,18.7%,76.4%,38.8%,10.2%,38.4%,7.44% (active),55.9%,41.6%
Cc1[nH]c(C(=O)Nc2ccc(C(=O)NCC3CCNCC3)cc2OC(C)C)c(Cl)c1Cl,77.6%,92.6%,72.2%,33.6%,-76.3% (active),33.2%,55.3%,56%
Cc1ccc(C(=O)CSc2nc3ccccc3c(=O)n2C)cc1,76.2%,96.1%,100%,99.2%,78.3%,89.2%,113%,86.7%
COc1cc2oc(-c3cccc(NC(=O)[C@@H](N)C(C)C)c3)cc(=O)c2c(OC)c1OC,87.3%,104%,109%,105%,92.9%,98.6%,109%,101%
CC(=O)Nc1ccccc1-c1nc2ccccc2s1,99.3%,102%,98.8%,107%,97.6%,95.3%,99.7%,105%
Cc1ncn(-c2ccc(/C=N/Nc3ccnc4cc(Cl)ccc34)cc2)c1C,-61.6% (active),-93.7% (active),-80.2% (active),-60.4% (active),-69.1% (active),-83.6% (active),-44.5% (active),-25.8% (active)
Cc1cc(=O)oc2cc(OCCCOc3ccc(/C=C/C(=O)Nc4ccc(Br)cc4)cc3)ccc12,57.7%,78.8%,97.3%,57.2%,58.9%,85.4%,96.6%,88.6%
CC1=C(C)C(=O)C(Nc2ccc3c(c2)OCO3)=C(Br)C1=O,30.3%,107%,103%,107%,77.5%,85.6%,105%,97.4%
Brc1cc(-c2cc(-c3ccc4c(c3)OC=CO4)[nH]n2)cs1,62.1%,109%,28.4%,82.1%,25.1%,84.1%,94.7%,64.2%
CCOP(=O)(OCC)OC[C@]12CCC(C)(C)CC1C1=CC[C@@H]3[C@@]4(C)CCCNC(C)(C)[C@@H]4CC[C@@]3(C)[C@]1(C)CC2 (stereo not given in full),79.2%,104%,90.6%,66.3%,35.1%,20.4%,26.6%,88.7%
NC1=NC2(CCCC2)N(c2ccc(S(=O)(=O)Nc3nccs3)cc2)C(N)=N1,103%,102%,107%,105%,97.6%,109%,109%,101%
O=C(CCl)Nc1ccc(NC(=O)c2cc(Cl)ccc2O)c(Cl)c1,81.3%,65.8%,66%,35.2%,29.1%,39%,105%,75.8%
CNCCN(C)c1ccc(Nc2cc(NC3CC3)n3ncc(C#N)c3n2)cc1NC(C)=O,-16.2% (active),-54.7% (active),6.93% (active),-2.54% (active),-0.902% (active),-5.45% (active),10.2%,8.46% (active)
Cc1ccc2c(n1)C(=O)C(Cl)=C(Nc1cccc(C(F)(F)F)c1)C2=O,-41.9% (active),123%,71.3%,-0.806% (active),-54.7% (active),-25.9% (active),108%,106%
